PubChem BioAssay (NCI)
The panel holds about 83,000 compounds, 20% with a hit somewhere; the sample as a whole holds those more often.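 A percent growth of 40 corresponds to 60% growth inhibition; 0 means no net growth; -100 means all cells died. Active threshold: below 10.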 A number with no mark means an inactive call. The source made the active and inactive calls.

What was measured:
Assay in all cases: NCI-60 one-dose screen, 48 h (100 = growth as untreated, 0 = no growth, -100 = all killed)
[1] = system: DU-145 prostate; settings: 10 µM unless noted
[2] = system: K-562 leukemia; settings: 10 µM unless noted
[3] = system: MALME-3M melanoma; settings: 10 µM unless noted
[4] = system: MDA-MB-231 breast; settings: 10 µM unless noted
[5] = system: RXF 393 renal; settings: 10 µM unless noted
[6] = system: SF-268 CNS; settings: 10 µM unless noted
[7] = system: SF-295 CNS; settings: 10 µM unless noted
[8] = system: SF-539 CNS; settings: 10 µM unless noted
[9] = system: UACC-257 melanoma; settings: 10 µM
[10] = system: M14 melanoma; settings: 10 µM unless noted
[11] = system: HCT-15 colon; settings: 10 µM unless noted
[12] = system: HT29 colon; settings: 10 µM unless noted
[13] = system: SNB-75 CNS; settings: 10 µM unless noted
[14] = system: SNB-19 CNS; settings: 10 µM unless noted
[15] = system: U251 CNS; settings: 10 µM unless noted
[16] = system: PC-3 prostate; settings: 10 µM unless noted
[17] = system: SK-MEL-5 melanoma; settings: 10 µM unless noted
[18] = system: UACC-62 melanoma; settings: 10 µM unless noted
[19] = system: LOX IMVI melanoma; settings: 10 µM unless noted
[20] = system: SK-MEL-28 melanoma; settings: 10 µM unless noted

SMILES	growth [1]	growth [2]	growth [3]	growth [4]	growth [5]	growth [6]	growth [7]	growth [8]	growth [9]	growth [10]	growth [11]	growth [12]	growth [13]	growth [14] [%]	growth [15]	growth [16]	growth [17]	growth [18]	growth [19]	growth [20]
CNC(=O)c1cc(Oc2ccc3nc(NC(=O)c4ccc(CN5CCN(C)CC5)c(C(F)(F)F)c4)sc3c2)ccn1	79.3%	11.7%	-5.19% (active)	77.5%	46.7%	74.6%	36%	25%	20.4%	0.73% (active)	8.89% (active)	16.1%	55.1%	75.9	57.1%	47.3%	31.4%	56.3%	-28.2% (active)	-38.1% (active)
Nc1nc(-c2cccc([N+](=O)[O-])c2)c(N=Nc2ccccc2[N+](=O)[O-])s1	37.4%	50.8%	53.9%	-54.1% (active)	-67.7% (active)	19.6%	26.6%	-73.3% (active)	103%	50.7%	43.8%	80.2%	-14.7% (active)	12.4	-79.5% (active)	46.4%	47%	66.1%	6.53% (active)	88.4%
Cc1cn(-c2cc(NC(=O)c3cncc(C#Cc4cnc5ccc(OCCCS(C)(=O)=O)nn45)c3)cc(C(F)(F)F)c2)cn1	12.6%	11%	11.7%	14.4%	-74.5% (active)	-5.33% (active)	54.6%	6.3% (active)	64.4%	18%	37.8%	16.1%	13.6%	18.8	26.8%	52.8%	2.76% (active)	21.4%	9.26% (active)	31.5%
Cn1nc(Nc2ccccc2)c(C(=O)NN)c1N	106%	108%	90.9%	93%	109%	103%	103%	96%	102%	101%	97.8%	103%	81.6%	101	102%	95.1%	99.3%	96.8%	97.2%	103%
O=S(=O)(NC1CC2CCC1C2)c1ccc2c(c1)C(=NO)c1cc(S(=O)(=O)NC3CC4CCC3C4)ccc1-2 (stereo not given)	4.92% (active)	11.9%	-78.9% (active)	-21.9% (active)	-9.66% (active)	8.95% (active)	62.9%	-35% (active)	105%	24.9%	31.2%	22.3%	37.2%	63.3	-64.2% (active)	59.2%	93%	71%	-90.5% (active)	92.3%
N#Cc1c(NC(=O)c2ccc(F)c(Cl)c2)sc2c1CCC(=O)C2	25.8%	9.06% (active)	-78.7% (active)	-55.7% (active)	-60.5% (active)	16.3%	-12.2% (active)	-56.2% (active)	2.11% (active)	-17.8% (active)	-38.6% (active)	8.89% (active)	-0.913% (active)	15.1	11.6%	-19.8% (active)	-75.6% (active)	-69.7% (active)	-16.1% (active)	-66.9% (active)
CCC(=O)Nc1cc(Nc2cc(NC3CC3)n3ncc(C#N)c3n2)ccc1C	44.7%	22.9%	30.8%	19.5%	-8.35% (active)	35%	21.7%	21.8%	34.2%	14.9%	13%	25.8%	-9.89% (active)	25.9	19.5%	19.7%	15.2%	18.9%	21.1%	46.3%
O=C1Nc2ccc(Cl)cc2/C1=C/c1ccc(OCc2ccc(F)cc2)cc1	95.9%	78.4%	102%	95.2%	95.5%	92.7%	99%	96%	96.6%	98.1%	87.8%	99.4%	89.7%	99.1	95.4%	93.6%	105%	90.8%	92.8%	96.3%
NS(=O)(=O)c1ccc(Nc2nc(N/N=C/c3ccc([N+](=O)[O-])cc3)nc(Nc3ccccc3)n2)cc1	43.6%	20.3%	36.9%	45.8%	-5.96% (active)	26.9%	57.1%	-36.3% (active)	82.5%	13.3%	86.5%	24.6%	45.4%	20.4	18.2%	50.2%	32.3%	45.1%	-20.6% (active)	35.2%
O=C(NNc1nc2cc(F)cc(F)c2n2cccc12)c1ncccn1	20.6%	17.8%	25.9%	34.9%	33%	13.6%	12.6%	-0.152% (active)	12.9%	-18.1% (active)	26.2%	25.4%	-7.95% (active)	20	14.4%	31.6%	-40.9% (active)	2.21% (active)	5.13% (active)	22.8%
CNC(=O)c1c(NC(=O)c2ccc(F)cc2F)sc2c1CCC(=O)C2	66.4%	12.7%	-9.54% (active)	-16.6% (active)	-28.9% (active)	20.3%	-3.76% (active)	-28.6% (active)	-2.26% (active)	19.3%	-2.45% (active)	12.8%	4.82% (active)	19.1	12.6%	11.7%	-64.9% (active)	-25.5% (active)	14.5%	30.2%
O=C(NNc1nc2cc(F)c(F)cc2n2cccc12)c1ccncn1	22.2%	16.1%	34.4%	36.4%	30.4%	18.7%	15.9%	6.94% (active)	15.7%	12.9%	23.6%	27.3%	-6.38% (active)	27.5	17.9%	33.2%	-19.4% (active)	19%	11.7%	29.4%
COc1ccc(NC(=O)[C@H](C)NC(=O)OC(C)(C)C)cc1C(=O)Nc1cccc(-c2cc(=O)c3c(OC)c(OC)c(OC)cc3o2)c1	23%	10.6%	-13.2% (active)	-46.4% (active)	-84.4% (active)	34.9%	-11.4% (active)	-38.1% (active)	-74.4% (active)	-52.3% (active)	3.87% (active)	-10.5% (active)	-18.3% (active)	16.9	-34.1% (active)	-36.9% (active)	-91.1% (active)	-40.8% (active)	-73.7% (active)	0.755% (active)
O=C(CN1CCN(c2cc(=O)n(-c3ccccc3)c3ccccc23)CC1)Nc1ccc([N+](=O)[O-])cc1	99.8%	71.4%	83.9%	77.2%	68.7%	89.7%	103%	91.7%	90.3%	99%	95.1%	105%	88%	87.1	93.9%	84.7%	74.1%	63.4%	89.3%	101%
Cc1ccccc1NC1CC(=O)N(c2ccc(Cl)cc2Cl)C1=O (stereo not given)	103%	107%	98.9%	104%	112%	99.4%	102%	93.1%	98.5%	102%	101%	104%	90.9%	95.6	99.5%	97.2%	94.4%	99.8%	94.4%	105%
COc1ccc(Cn2cc3c(c2-c2cc(OC)c(OC)c(OC)c2)CCCc2cnoc2-3)cc1N	17.2%	20.3%	54.9%	35.2%	-5.39% (active)	58%	0% (active)	1.95% (active)	90.3%	0.685% (active)	26.8%	14.6%	-14.5% (active)	28.7	32.6%	35.5%	23.1%	41.5%	45.1%	65.9%
